The values below come from PubChem BioAssay (EPA / NIEHS).

The AC50 is the midpoint of the concentration-response curve, whichever way the signal moves.

Inconclusive results are not listed. The source made the active and inactive calls. How the source made its calls: active means hit-call score of the fitted dose curve at least 0.9, where 1 is the maximum; inconclusive means response in the unintended direction; inactive means score below 0.9.

Sequence of Caspase-1 (Homo sapiens) (P29466 whole entry, looked up): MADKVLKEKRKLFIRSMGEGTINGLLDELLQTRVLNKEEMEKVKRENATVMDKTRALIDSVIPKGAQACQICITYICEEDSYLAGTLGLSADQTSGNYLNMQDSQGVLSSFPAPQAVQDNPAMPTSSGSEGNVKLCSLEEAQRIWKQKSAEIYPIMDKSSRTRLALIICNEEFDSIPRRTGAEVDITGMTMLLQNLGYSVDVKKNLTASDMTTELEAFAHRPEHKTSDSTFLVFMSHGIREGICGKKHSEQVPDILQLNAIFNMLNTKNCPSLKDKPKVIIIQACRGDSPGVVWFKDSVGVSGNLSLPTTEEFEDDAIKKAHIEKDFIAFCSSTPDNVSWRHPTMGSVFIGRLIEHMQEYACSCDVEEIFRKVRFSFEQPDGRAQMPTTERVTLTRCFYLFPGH

The target of the test is Caspase-1 (Homo sapiens) (UniProt P29466). The experiment in a line: NVS_ENZ_hCASP1: NovaScreen (NVS) Enzymatic Assay for human Caspase 1 (CASP1) (AID 2283132). Here is the method:
NVS_ENZ_hCASP1 is a biochemical, single-readout assay that uses extracted gene-proteins from E. coli in a cell-free assay. Measurements were taken 1 hour after chemical dosing in a 96-well plate.NVS_ENZ_hCASP1 is one of one assay component(s) measured or calculated from the NVS_ENZ_hCASP1 assay. It is designed to make measurements of enzyme activity, a form of enzyme reporter, as detected with fluorescence intensity signals by Fluorescence technology.Data from the assay component NVS_ENZ_hCASP1 was analyzed into 1 assay endpoint. This assay endpoint, NVS_ENZ_hCASP1, was analyzed in the positive analysis fitting direction relative to DMSO as the negative control and baseline of activity. Using a type of enzyme reporter, loss-of-signal activity can be used to understand changes in the enzymatic activity as they relate to the gene CASP1. Furthermore, this assay endpoint can be referred to as a primary readout, because this assay has produced multiple assay endpoints where this one serves a enzymatic activity function. To generalize the intended target to other relatable targets, this assay endpoint is annotated to the protease intended target family, where the subfamily is cysteine protease.
Binding assays used specific radioligands (tritiated, iodinated) with non-radioactive competitive displacement ligands in agonist or antagonist protocols (as indicated) and various reference compounds and inhibitors to titrate specific binding to receptors and transporters. Most enzyme assays (CYPs, kinases, phosphatases, proteases, HDACs) used recombinant protein and specific substrates (fluorescence mostly, some colorimetric and radioactive) and inhibitors, followed by a biochemical separation of substrate and product. All assays for the biochemical HTS were initially run in duplicate at a single concentration (10 uM for CYP450 assays and 25 uM for all others). Assay-chemical combinations meeting a pre-defined threshold (e.g., 30% inhibition and other criteria defined below) were then run in singleton concentration-response format with maximum concentration of 20 uM for CYPs and 50 uM for all others. Each assay was run with positive and negative controls, and concurrent controls on every plate. The follow-up (secondary) screen tested active chemical-pairs in concentration series, as well as a few additional assays not tested in the primary screen, some selected negative inactives, and several cases re-run in the concentration series for confirmatory purposes.
On to `Nc1ccc2c(c1)C(=O)c1ccccc1C2=O`, for which the molecule was called inactive.

Regarding `COc1cc(-c2nc(NC(=O)c3cc4cc(C)cc(C)c4n3CC(=O)O)sc2CCC2CCCCC2)c(OC)cc1Cl`, the AC50 was 29.1 µM (active).

With `CCc1cc(SCc2sc(-c3ccc(C(F)(F)F)cc3)nc2CN2CCN(c3ccc(OC)cc3)CC2)ccc1OCC(=O)O`, the AC50 is 46.1 µM (active).

For the molecule `CN(C)c1ccc(C(=C2C=CC(=[N+](C)C)C=C2)c2ccc(N(C)C)cc2)cc1`, the result was inactive.

Take `O=C1c2c(O)cccc2Cc2cccc(O)c21`: the AC50 is 5.01 µM (active).

Take `CCOc1cccc(-n2cc(C(=O)N3CCN(c4cc(C(=O)O)c5ccccc5c4)CC3)nc2-c2ccc(C)cc2)c1`: the molecule was classed as inactive.

Turning to `CCC(O)=C1C(=O)CC(C(=O)O)CC1=O` (stereo not given), the molecule was classed as inactive.

On to `S=C([S-])NCCNC(=S)[S-].[Mn+2]`, for which the molecule was classed as inactive.

For `S=C(S)NCCNC(=S)S.[Mn+2].[S-]C([S-])=NCCN=C([S-])[S-].[Zn+2]`, the molecule was classed as inactive.

In the case of `COc1cc(S(=O)(=O)O)c(C)cc1N=Nc1c(O)ccc2cc(S(=O)(=O)O)ccc12`, the half-maximal activity concentration (AC50) was 25 µM (active).

As to `O=C(OC[C@H]1O[C@@H](OC(=O)c2cc(O)c(O)c(OC(=O)c3cc(O)c(O)c(O)c3)c2)[C@H](OC(=O)c2cc(O)c(O)c(OC(=O)c3cc(O)c(O)c(O)c3)c2)[C@@H](OC(=O)c2cc(O)c(O)c(OC(=O)c3cc(O)c(O)c(O)c3)c2)[C@@H]1OC(=O)c1cc(O)c(O)c(OC(=O)c2cc(O)c(O)c(O)c2)c1)c1cc(O)c(O)c(OC(=O)c2cc(O)c(O)c(O)c2)c1`, the AC50 is 1.14 µM (active).

Take `Oc1cc2ccccc2c2ccccc12`: the AC50 was 12.1 µM (active).

On to `O=S(=O)(O)c1ccc(N=Nc2c(O)ccc3cc(S(=O)(=O)O)ccc23)cc1`, for which the AC50 was 25 µM (active).

Turning to `CCCCCCC(C)OC(=O)COc1nc(F)c(Cl)c(N)c1Cl` (stereo not given), the outcome was inactive.

Take `OC[C@H]1O[C@@](CO)(O[C@H]2O[C@H](CO)[C@@H](O)[C@H](O)[C@H]2O)[C@@H](O)[C@@H]1O`: the result was inactive.
